Data on 62 sequences can be found in publication PMC7819943, “Rice protein-binding microarrays: a tool to detect cis-acting elements near promoter regions in rice”.

The full ranking holds about 68,000 sequences; the median of “fluorescence intensity (a.u.)” is about 9,100, and the highest 2% start at about 16,000. The entries come from a sample that favours the highest values as a whole.

In this test the target is OsWRKY34 (Oryza sativa, UniProt Q0JBA9 1-250). The test is described as follows: protein-binding microarray (RPBM); PBS, 2% BSA, 51.3 ng/ul salmon testes DNA, 50 uM zinc acetate, 200 nM TF, 25 C, 1 h; high values mean tight binding. The note with it: protein: recombinant; tags: N-terminal polyhistidine and DsRed monomer fusion (pET32a); label: CyDye5-dUTP incorporated in the synthesized complementary strand; 3' TTTTT single-stranded linker to array surface; dsDNA, one strand shown. Put shortly: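 The binding signal is fluorescence intensity per array feature (arbitrary units). Readings came from an Axon 4000B scanner after a washed, 2% BSA-blocked, double-stranded custom Agilent array had been incubated for 1 h at 25 °C with 200 nM protein and 50 µM zinc acetate. The protein was a Ni–NTA-purified transcription factor fused N-terminally to polyhistidine and DsRed, expressed in E. coli BL21-CodonPlus.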
Chain of OsWRKY34 (Q0JBA9 entry or part of it): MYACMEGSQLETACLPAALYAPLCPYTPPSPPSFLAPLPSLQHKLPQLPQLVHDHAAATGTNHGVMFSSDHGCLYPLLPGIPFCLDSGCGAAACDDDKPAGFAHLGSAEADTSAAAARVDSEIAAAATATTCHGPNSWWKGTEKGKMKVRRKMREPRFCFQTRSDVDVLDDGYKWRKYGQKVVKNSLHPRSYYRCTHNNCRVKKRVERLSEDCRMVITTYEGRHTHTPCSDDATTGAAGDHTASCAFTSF
Take “TTACCGATGCGACCTGTCCCTGTCACTCCCGCCTCGGTAACGGAGTCACCTAGTGCAG”: the binding signal was 9060 fluorescence intensity (a.u.).
The same measure for “CGTTGACTCCATCTCTTTAACATATTTTAGGAGCATGCTTCGGAGTCACCTAGTGCAG”: 8610 fluorescence intensity (a.u.); for “TGGCGGCTCGGTGGCGGAGCTCCGGTGTGGGGTGGTGTGGCGGAGTCACCTAGTGCAG”: 8140 fluorescence intensity (a.u.).
The same measure for “GGCGAGCGCGTCGTGGAGGGCGGGGAGGGAGTCGGGCTGGCGGAGTCACCTAGTGCAG”: 14400 fluorescence intensity (a.u.); for “TGGTGACGATGGTGATGTTCTTGTTGTTGGTTTTTCCTTTCGGAGTCACCTAGTGCAG”: 9530 fluorescence intensity (a.u.); for “TTATTTTTCGTTCCTTCTTTTTTTCTCTCTCACTTTTCTCCGGAGTCACCTAGTGCAG”: 11300 fluorescence intensity (a.u.).
The same measure for “ATCTCCCATGTGTGCATGCATCTTTTTTTGTTGTTTGCTGCGGAGTCACCTAGTGCAG”: 11200 fluorescence intensity (a.u.); for “TCAGTGTTGAGTAGGGTTGGCAGGCGAGCACGCAGTAATGCGGAGTCACCTAGTGCAG”: 8190 fluorescence intensity (a.u.); for “AGAGCGGGTGGGAGGCGAAGTAGACAGGGGCGGGGCGCATCGGAGTCACCTAGTGCAG”: 15700 fluorescence intensity (a.u.).
With “CTACCCTATGCTATGAGACCGCTCTTATTCCGGGGTTTAACGGAGTCACCTAGTGCAG”, the binding signal was 9760 fluorescence intensity (a.u.).
The same measure for “GGTGCTCCGCCTCCCGGGGCAGGGTTTCAAGAGGGTGGGTCGGAGTCACCTAGTGCAG”: 10700 fluorescence intensity (a.u.); for “ATCCAGTGAGCTCGAGGCTTCCCATCTATCCGCCGTTGGTCGGAGTCACCTAGTGCAG”: 8260 fluorescence intensity (a.u.); for “AGGCGGCGGGGTGGCGGTGGTGGTGGTGGTGGTGGTGATGCGGAGTCACCTAGTGCAG”: 19000 fluorescence intensity (a.u.).
As for “ATATTTATGTGCCAAATATTGTCAATTGTTCCTCTTGTTACGGAGTCACCTAGTGCAG”, the figure is 9080 fluorescence intensity (a.u.).
The same measure for “GGTGACGGCTGGTGTGGGTGTAGGGTGGCCGCGCGGTACGCGGAGTCACCTAGTGCAG”: 9460 fluorescence intensity (a.u.).
With “GCGGGACTTGCAGATCCGAGCGGGCGGGGCGGGGCGGGTTCGGAGTCACCTAGTGCAG”, the binding signal is 22000 fluorescence intensity (a.u.).
As for “GGTATTGTTGATACTTTCAGTTTTCGCATTTGTTCGCTTCCGGAGTCACCTAGTGCAG”, the figure is 9230 fluorescence intensity (a.u.).
The same measure for “ATATAGCTTGCTTGTTCGGTTGTTCCACTGTTCCGTGAGGCGGAGTCACCTAGTGCAG”: 8310 fluorescence intensity (a.u.).
On to “CGATTGCCATTGTTCGTGTGTTTTTTCTTGTCTCTTTCCGCGGAGTCACCTAGTGCAG”, for which the binding signal is 11000 fluorescence intensity (a.u.).
As for “GTGCGGTTTTTCTCCTGGTTCTTTTGTGTACTTTATACCACGGAGTCACCTAGTGCAG”, the figure is 18200 fluorescence intensity (a.u.).
“GTTGACGGGGTTTGTGAGGTGTGGCGGTGACTTGGAAAGACGGAGTCACCTAGTGCAG”: the binding signal was 10100 fluorescence intensity (a.u.).
As for “ATGGATGGGGATTCATTTGTTTGGTGAGTAGTGGTCGGGTCGGAGTCACCTAGTGCAG”, the figure is 9800 fluorescence intensity (a.u.); as for “GGTTTCCTCATATGCCCTTGAAAATTTGCTATTCCTCTGTCGGAGTCACCTAGTGCAG”, 22700 fluorescence intensity (a.u.).
As for “CTCATCCGATTCCTGCGTTTTTCCTGCGCTCCAATCAAACCGGAGTCACCTAGTGCAG”, the figure is 9990 fluorescence intensity (a.u.).
The same measure for “GCGTTGTGGGTGTCTTGTGTTGTACTGCGTAATTCTTAAACGGAGTCACCTAGTGCAG”: 15000 fluorescence intensity (a.u.); for “TGTTAACTTTTTAGTACGTGTTTGACTATTCGTTTTATTCCGGAGTCACCTAGTGCAG”: 12800 fluorescence intensity (a.u.); for “GAGCACATACTTTGGTCATTAATGGTGATTATAATGATATCGGAGTCACCTAGTGCAG”: 8820 fluorescence intensity (a.u.).
For the sequence “AGTTGTGGAGCTGTCTAAACCCATCTCTACTTCTCTACTTCGGAGTCACCTAGTGCAG”, the binding signal is 8200 fluorescence intensity (a.u.).
With “TGGAGAGCGTTGCTTTTTTTGGGCGGGTTTGGATTTTTATCGGAGTCACCTAGTGCAG”, the binding signal is 21600 fluorescence intensity (a.u.).
The same measure for “CTTGTAGCTGTAATTCCCTATTGTTGTTTTTCGGTACTGTCGGAGTCACCTAGTGCAG”: 13200 fluorescence intensity (a.u.).
The same measure for “GGGTGGAGGAGGGGACTTCGGGAGGGCGGTGGCGAGGGCGCGGAGTCACCTAGTGCAG”: 16400 fluorescence intensity (a.u.); for “CTCTACTTCTAATGTTCCTTATTTTTTTTCCGAGTTTCTACGGAGTCACCTAGTGCAG”: 9390 fluorescence intensity (a.u.).
The same measure for “GAGCTCCTGTTGGTCGGGGACGTTTCGCGTTGGTTCCTCTCGGAGTCACCTAGTGCAG”: 12000 fluorescence intensity (a.u.); for “CCCGCGTCTCGGCCCTCTCCGTCCTCGTTGCTTCCGACGCCGGAGTCACCTAGTGCAG”: 8780 fluorescence intensity (a.u.).
Regarding “ATGGGTTGGGACTGTCCTGGTGCGCGATTACTAACGTGGACGGAGTCACCTAGTGCAG”, the binding signal was 8790 fluorescence intensity (a.u.).
The same measure for “TCCCTTCCCTGTTCCTGGCGACGTGTCACCTTCTTATTCGCGGAGTCACCTAGTGCAG”: 8050 fluorescence intensity (a.u.).
As for “GACTCGGCGGCCTCTGCTCCTCCGCTCGTTCCTCTCCCGACGGAGTCACCTAGTGCAG”, the figure is 11100 fluorescence intensity (a.u.); as for “ATTTTTTCCTCTAATTAAGTCATATCACATCAATTGTTTTCGGAGTCACCTAGTGCAG”, 10200 fluorescence intensity (a.u.).
As for “GGACCCACCTGCCGAACCAGCACGCATCGCGTCTCGCACCCGGAGTCACCTAGTGCAG”, the figure is 8590 fluorescence intensity (a.u.); as for “ACATGTGGAGGGAACAGGGCGTGGAATCAAGGGTCGGGATCGGAGTCACCTAGTGCAG”, 8290 fluorescence intensity (a.u.); as for “TTGACACCGTTGACTTTTTAGTACATGTTTGACCGTTCGTCGGAGTCACCTAGTGCAG”, 41400 fluorescence intensity (a.u.).
With “CCGTTTCCCGCCGCTGTCTCCCGCCGGAGCCGCCCCTGCTCGGAGTCACCTAGTGCAG”, the binding signal was 9030 fluorescence intensity (a.u.).
The same measure for “CAGTTTTTGAGGTAGAAGGGTATCATTGTAATTTTGCATCCGGAGTCACCTAGTGCAG”: 8850 fluorescence intensity (a.u.); for “TTCCTGCTCTGTCCGTGCTCGACTCAATTCATTGTCAACCCGGAGTCACCTAGTGCAG”: 8690 fluorescence intensity (a.u.); for “TGGCGAGGAGGTGGTGGTGGTTGTGGTGGGTGCGGCCATGCGGAGTCACCTAGTGCAG”: 12100 fluorescence intensity (a.u.).
The same measure for “CATCGGATATTGTATTATGGTGTTGTATGGGTTGTTCGGGCGGAGTCACCTAGTGCAG”: 14000 fluorescence intensity (a.u.); for “ACTGTGGTTATCTTGCTATCTCTCCTACTCGCTCTGTCAACGGAGTCACCTAGTGCAG”: 16500 fluorescence intensity (a.u.).
As for “TAATAAGTGAGACCAAATATTGATTGTGTAGTATATATTTCGGAGTCACCTAGTGCAG”, the binding signal is 8670 fluorescence intensity (a.u.).
As for “TTTTCTCATATGTTTGACCATTCGTCTTATTCAAAAAATTCGGAGTCACCTAGTGCAG”, the figure is 9000 fluorescence intensity (a.u.); as for “AATTCAACGCACGTCTCTTGTCCTGCACTTCTGCTATGCCCGGAGTCACCTAGTGCAG”, 11000 fluorescence intensity (a.u.).
The same measure for “ATATTGTTGACTTTTTAGCACATGTTTAACCGTTCATCTTCGGAGTCACCTAGTGCAG”: 19600 fluorescence intensity (a.u.); for “AATTCCGGCCCAATAGTCACTTGTGTTGGCCACTTCGCCTCGGAGTCACCTAGTGCAG”: 9010 fluorescence intensity (a.u.).
As for “GGGTATTGTAGTAACTTCCTGTGCACCATCGGGGTTAAGACGGAGTCACCTAGTGCAG”, the figure is 10500 fluorescence intensity (a.u.).
Regarding “TGATTGTGTTTGTAGACTTGGTTGGTATTGTTGAACGGATCGGAGTCACCTAGTGCAG”, the binding signal is 11800 fluorescence intensity (a.u.).
The same measure for “GCCGACTCTTACTCCTCCGCCCACTCACCACGCGCGCTGCCGGAGTCACCTAGTGCAG”: 11000 fluorescence intensity (a.u.); for “CTTTTTTTCCAACGTTTGACCATTTGTCTTATTCAAAAAACGGAGTCACCTAGTGCAG”: 8560 fluorescence intensity (a.u.); for “CATATATTGGTGTTGTGTGTGGGTGGGTGGGGCGGTGCTTCGGAGTCACCTAGTGCAG”: 30900 fluorescence intensity (a.u.).
As for “TCTTCCCGCCTTTTTTTTCTTTGTTATTTTTCTTTTTTTTCGGAGTCACCTAGTGCAG”, the figure is 18000 fluorescence intensity (a.u.).
As for “GTCAAACATCAACTTTTCCGTCACATCAAATGTTTGGACACGGAGTCACCTAGTGCAG”, the binding signal is 8670 fluorescence intensity (a.u.).
As for “ATCTTCGGTGTACTATTGGGTCATGATTTGACCCATCTAACGGAGTCACCTAGTGCAG”, the figure is 24900 fluorescence intensity (a.u.); as for “CCTCTTGCTATGTGCTGCTCTTCCTTGTTCTTCTTGCCTACGGAGTCACCTAGTGCAG”, 10800 fluorescence intensity (a.u.).
The same measure for “TTTCTTGGTTCCTGTGTCTAAGCCAGCTGTAAACTTACAACGGAGTCACCTAGTGCAG”: 8450 fluorescence intensity (a.u.).
